About 7,900 targets were measured; listed, in parts, are those with a hit and a random draw of the rest. About 0.6% of all pairs of compound and target were hits. Unmarked numbers belong to inactive results.
Legend:
Assay in all cases: log2 fold change, soluble protein after heating vs DMSO (PISA); higher = thermal stabilisation; K562 cells, 10 uM, 30 min; active = over 0.2 and 3.5 SD of the protein, either way, in both replicates (recomputed)
[1] = compound: CS(=O)(=O)c1ccc(-c2cnc(N)c(C(=O)Nc3ccccc3)n2)cc1
Outline: (§1)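 Soluble protein was quantified by TMTpro 16plex LC-MS/MS after channel sums were equalised. It was obtained as the supernatant after 21,000xg for 90 min from pooled aliquots of K562 cells (2×10^6 cells/mL, 10 μM compound, 30 min) heated for 3 min across 48°C-58°C and extracted in PBS with 0.5% NP-40 at 4°C. Thermal stability values are relative to control samples and come from duplicates. They are given as log2 fold changes.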

[2] = compound: C[C@@H](Oc1cc(-c2cnn(C3CCNCC3)c2)cnc1N)c1c(Cl)ccc(F)c1Cl [crizotinib]
Outline: as §1

[3] = compound: C[C@@H]1COCCN1C2=NC(=NC(=C2)C3(CC3)S(=O)(=O)C)C4=C5C=CNC5=CC=C4
Outline: as §1

[4] = compound: C[C@H](C1=CC=C(C=C1)C(=O)NC2=C3C=CNC3=NC=C2)N
Outline: as §1

[5] = compound: C[C@H](Nc1ncnc2nc[nH]c12)c1cc2cccc(Cl)c2c(=O)n1-c1ccccc1 [duvelisib]
Outline: as §1

[6] = compound: Cc1cc(Nc2cc(CN3CCOCC3)c3nc(C)c(Cc4ccc(Cl)cc4F)n3n2)n[nH]1 [gandotinib]
Outline: as §1

[7] = compound: Cc1cc(Nc2cc(N3CCN(C)CC3)nc(Sc3ccc(NC(=O)C4CC4)cc3)n2)n[nH]1 [tozasertib]
Outline: as §1

[8] = compound: Cc1cc(SCc2sc(-c3ccc(C(F)(F)F)cc3)nc2C)ccc1OCC(=O)O
Outline: as §1

[9] = compound: Cc1ccc(-n2nc(C(C)(C)C)cc2NC(=O)Nc2ccc(OCCN3CCOCC3)c3ccccc23)cc1 [doramapimod]
Outline: as §1

[10] = compound: Cc1ccc(C(=O)N(CCCN)[C@@H](c2nc3cc(Cl)ccc3c(=O)n2Cc2ccccc2)C(C)C)cc1 [ispinesib]
Outline: as §1

[11] = compound: Cc1ccc(NC(=O)c2ccc(CN3CC[C@H](N(C)C)C3)c(C(F)(F)F)c2)cc1Nc1nccc(-c2cncnc2)n1 [bafetinib]
Outline: as §1

[12] = compound: Cc1cccc(CC(=O)N2CCc3c2ccc(-c2cn(C)c4ncnc(N)c24)c3F)n1
Outline: as §1

[13] = compound: Cc1cn(-c2cc(NC(=O)c3ccc(C)c(Nc4nccc(-c5cccnc5)n4)c3)cc(C(F)(F)F)c2)cn1 [nilotinib]
Outline: as §1

[14] = compound: Cc1nc(Nc2n[nH]c3c2CN(C(=O)N[C@H](CN(C)C)c2ccccc2)C3(C)C)c2sccc2n1
Outline: as §1

[15] = compound: Cc1nc(Nc2ncc(C(=O)Nc3c(C)cccc3Cl)s2)cc(N2CCN(CCO)CC2)n1 [dasatinib]
Outline: as §1

[16] = compound: Cc1ncc(-c2ccnc(Nc3ccc(S(C)(=O)=O)cc3)n2)n1C(C)C
Outline: as §1

[17] = compound: Cn1cc(-c2ccc3c(c2)CCN3C(=O)Cc2cccc(C(F)(F)F)c2)c2c(N)ncnc21
Outline: as §1

[18] = compound: Cn1cc(-c2ccc3nnc(C(F)(F)c4ccc5ncccc5c4)n3n2)cn1
Outline: as §1

[19] = compound: Cn1cncc1[C@@](N)(c1ccc(Cl)cc1)c1ccc2c(c1)c(-c1cccc(Cl)c1)cc(=O)n2C [tipifarnib]
Outline: as §1

[20] = compound: FC(F)(F)c1ccc(/C=C/c2nc(COc3ccc(CCCCn4ccnn4)cc3)co2)cc1 [mubritinib]
Outline: as §1

Chain of UniProt P50851 (P50851 whole entry, looked up): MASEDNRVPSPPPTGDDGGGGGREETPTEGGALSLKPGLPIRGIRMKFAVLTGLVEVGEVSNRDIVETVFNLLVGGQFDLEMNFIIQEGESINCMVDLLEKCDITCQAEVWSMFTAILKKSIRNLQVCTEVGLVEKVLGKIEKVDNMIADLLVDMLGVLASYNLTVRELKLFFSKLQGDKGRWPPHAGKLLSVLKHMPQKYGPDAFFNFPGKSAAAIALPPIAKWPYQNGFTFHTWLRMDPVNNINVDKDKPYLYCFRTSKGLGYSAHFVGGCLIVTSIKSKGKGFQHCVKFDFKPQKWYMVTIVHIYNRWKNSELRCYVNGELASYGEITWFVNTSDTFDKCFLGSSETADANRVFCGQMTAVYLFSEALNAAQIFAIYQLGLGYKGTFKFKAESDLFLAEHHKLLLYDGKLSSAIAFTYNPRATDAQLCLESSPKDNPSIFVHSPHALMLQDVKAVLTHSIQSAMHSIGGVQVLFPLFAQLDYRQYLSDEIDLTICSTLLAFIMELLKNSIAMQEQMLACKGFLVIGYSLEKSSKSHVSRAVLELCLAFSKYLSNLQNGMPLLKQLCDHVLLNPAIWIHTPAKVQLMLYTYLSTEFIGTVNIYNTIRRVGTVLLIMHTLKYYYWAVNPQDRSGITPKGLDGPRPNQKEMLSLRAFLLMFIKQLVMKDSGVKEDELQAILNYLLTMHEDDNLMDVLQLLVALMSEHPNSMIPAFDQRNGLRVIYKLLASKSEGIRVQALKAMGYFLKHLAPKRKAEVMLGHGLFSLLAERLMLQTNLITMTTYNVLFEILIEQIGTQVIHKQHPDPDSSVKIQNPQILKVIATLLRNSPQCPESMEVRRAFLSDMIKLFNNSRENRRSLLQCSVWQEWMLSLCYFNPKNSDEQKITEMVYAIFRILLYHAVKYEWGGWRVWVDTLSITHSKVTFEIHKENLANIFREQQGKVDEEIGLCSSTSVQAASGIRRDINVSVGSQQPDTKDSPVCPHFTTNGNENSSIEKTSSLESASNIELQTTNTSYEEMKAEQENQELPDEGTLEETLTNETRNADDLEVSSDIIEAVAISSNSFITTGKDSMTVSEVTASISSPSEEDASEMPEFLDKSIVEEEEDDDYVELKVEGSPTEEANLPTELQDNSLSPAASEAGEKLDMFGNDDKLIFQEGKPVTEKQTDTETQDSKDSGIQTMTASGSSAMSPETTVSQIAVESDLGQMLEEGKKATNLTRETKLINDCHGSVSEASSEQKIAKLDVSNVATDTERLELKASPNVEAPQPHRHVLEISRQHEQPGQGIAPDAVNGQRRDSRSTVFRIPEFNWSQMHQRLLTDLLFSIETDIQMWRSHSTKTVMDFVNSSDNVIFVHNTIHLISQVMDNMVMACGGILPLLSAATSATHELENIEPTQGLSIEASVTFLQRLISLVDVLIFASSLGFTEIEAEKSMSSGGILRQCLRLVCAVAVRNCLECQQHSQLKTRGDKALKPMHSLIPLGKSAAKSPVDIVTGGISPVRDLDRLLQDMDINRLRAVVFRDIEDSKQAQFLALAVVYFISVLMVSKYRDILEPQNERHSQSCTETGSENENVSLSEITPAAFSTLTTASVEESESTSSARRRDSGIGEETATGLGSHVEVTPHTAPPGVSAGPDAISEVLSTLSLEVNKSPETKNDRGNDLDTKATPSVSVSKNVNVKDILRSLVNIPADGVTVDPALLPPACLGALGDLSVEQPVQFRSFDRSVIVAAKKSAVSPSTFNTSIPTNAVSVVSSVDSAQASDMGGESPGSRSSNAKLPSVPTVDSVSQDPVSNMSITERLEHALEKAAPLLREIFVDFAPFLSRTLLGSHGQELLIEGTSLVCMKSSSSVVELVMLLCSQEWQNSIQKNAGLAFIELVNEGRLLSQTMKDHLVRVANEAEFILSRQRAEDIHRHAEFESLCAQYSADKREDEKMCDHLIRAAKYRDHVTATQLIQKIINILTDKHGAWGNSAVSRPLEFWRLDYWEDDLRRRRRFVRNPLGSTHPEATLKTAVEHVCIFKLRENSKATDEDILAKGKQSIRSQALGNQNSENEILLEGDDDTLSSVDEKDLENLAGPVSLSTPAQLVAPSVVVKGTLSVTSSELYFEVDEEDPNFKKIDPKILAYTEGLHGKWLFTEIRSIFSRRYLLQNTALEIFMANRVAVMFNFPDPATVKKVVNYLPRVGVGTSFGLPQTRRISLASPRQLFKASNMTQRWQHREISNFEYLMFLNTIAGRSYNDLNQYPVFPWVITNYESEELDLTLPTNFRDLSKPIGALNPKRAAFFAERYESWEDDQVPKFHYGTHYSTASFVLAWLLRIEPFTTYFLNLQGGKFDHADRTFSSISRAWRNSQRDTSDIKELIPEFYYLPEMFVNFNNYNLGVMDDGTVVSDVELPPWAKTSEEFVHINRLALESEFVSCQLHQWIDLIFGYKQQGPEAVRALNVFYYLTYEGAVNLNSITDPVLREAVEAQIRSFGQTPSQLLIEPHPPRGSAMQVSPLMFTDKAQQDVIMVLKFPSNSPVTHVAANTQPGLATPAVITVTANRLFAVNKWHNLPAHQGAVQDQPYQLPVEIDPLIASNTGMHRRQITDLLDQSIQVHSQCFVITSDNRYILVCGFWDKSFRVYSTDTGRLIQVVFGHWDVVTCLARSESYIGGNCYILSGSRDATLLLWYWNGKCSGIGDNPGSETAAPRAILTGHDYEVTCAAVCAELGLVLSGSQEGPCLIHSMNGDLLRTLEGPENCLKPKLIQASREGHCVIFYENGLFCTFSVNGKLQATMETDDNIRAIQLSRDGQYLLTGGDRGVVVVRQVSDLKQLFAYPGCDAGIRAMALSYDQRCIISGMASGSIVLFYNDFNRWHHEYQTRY
Chain of UniProt O95232 (O95232 whole entry, looked up): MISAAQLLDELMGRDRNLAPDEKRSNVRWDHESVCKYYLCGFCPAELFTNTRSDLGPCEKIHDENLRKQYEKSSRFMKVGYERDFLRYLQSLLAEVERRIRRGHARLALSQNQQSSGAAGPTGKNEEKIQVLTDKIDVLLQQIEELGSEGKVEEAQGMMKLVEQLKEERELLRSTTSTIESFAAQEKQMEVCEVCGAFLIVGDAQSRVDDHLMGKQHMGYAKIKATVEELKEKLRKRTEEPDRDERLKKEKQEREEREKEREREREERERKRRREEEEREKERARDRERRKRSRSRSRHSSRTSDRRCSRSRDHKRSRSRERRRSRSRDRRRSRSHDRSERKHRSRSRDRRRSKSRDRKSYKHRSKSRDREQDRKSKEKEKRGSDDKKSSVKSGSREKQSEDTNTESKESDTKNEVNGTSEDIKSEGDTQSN
Chain of UniProt Q9H1H9 (Q9H1H9 whole entry, looked up): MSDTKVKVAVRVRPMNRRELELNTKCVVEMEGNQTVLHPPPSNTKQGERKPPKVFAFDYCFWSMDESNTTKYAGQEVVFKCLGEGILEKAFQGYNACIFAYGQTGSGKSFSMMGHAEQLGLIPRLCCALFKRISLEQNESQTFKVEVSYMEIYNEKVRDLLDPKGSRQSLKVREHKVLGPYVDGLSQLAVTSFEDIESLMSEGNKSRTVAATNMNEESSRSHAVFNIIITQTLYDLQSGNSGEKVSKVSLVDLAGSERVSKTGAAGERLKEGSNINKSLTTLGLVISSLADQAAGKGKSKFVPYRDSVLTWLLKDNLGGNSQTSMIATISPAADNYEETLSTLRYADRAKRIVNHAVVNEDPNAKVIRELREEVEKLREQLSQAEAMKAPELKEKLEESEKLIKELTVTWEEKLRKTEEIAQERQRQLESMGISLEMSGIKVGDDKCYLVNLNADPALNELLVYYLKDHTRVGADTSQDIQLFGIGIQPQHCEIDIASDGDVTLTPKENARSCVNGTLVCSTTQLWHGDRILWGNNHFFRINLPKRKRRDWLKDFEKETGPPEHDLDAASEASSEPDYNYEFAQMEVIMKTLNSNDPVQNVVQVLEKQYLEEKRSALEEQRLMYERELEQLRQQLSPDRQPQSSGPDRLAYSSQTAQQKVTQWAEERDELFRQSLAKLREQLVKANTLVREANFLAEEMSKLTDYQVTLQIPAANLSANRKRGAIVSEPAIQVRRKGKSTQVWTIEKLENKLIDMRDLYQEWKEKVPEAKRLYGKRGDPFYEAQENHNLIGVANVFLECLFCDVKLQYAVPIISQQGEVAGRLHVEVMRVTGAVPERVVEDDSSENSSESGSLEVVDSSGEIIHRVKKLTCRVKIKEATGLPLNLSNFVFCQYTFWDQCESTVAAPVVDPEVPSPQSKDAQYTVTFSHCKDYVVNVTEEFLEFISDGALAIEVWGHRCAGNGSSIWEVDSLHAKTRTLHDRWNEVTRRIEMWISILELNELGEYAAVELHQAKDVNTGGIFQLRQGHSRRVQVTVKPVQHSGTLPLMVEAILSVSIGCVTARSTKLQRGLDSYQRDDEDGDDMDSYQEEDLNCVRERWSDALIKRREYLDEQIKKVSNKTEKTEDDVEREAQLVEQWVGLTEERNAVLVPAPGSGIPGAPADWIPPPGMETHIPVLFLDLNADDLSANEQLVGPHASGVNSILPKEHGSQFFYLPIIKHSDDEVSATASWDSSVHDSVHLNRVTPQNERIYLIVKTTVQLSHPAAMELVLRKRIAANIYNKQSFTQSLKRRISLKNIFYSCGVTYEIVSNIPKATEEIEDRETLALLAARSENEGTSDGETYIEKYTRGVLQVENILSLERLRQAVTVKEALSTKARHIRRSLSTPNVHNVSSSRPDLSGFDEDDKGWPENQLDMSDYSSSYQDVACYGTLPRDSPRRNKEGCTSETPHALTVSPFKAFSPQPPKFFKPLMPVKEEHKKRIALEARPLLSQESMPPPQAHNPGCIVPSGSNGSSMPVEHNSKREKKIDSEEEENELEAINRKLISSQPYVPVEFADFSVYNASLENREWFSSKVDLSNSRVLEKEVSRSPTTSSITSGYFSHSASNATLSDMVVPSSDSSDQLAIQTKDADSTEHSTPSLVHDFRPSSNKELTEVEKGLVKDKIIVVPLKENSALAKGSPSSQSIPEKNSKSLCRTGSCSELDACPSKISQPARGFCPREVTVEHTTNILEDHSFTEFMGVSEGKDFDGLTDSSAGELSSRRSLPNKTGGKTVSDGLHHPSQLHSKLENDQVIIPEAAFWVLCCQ

Row | Target | log2 fold change [1] | log2 fold change [2] | log2 fold change [3] | log2 fold change [4] | log2 fold change [5] | log2 fold change [6] | log2 fold change [7] | log2 fold change [8] | log2 fold change [9] | log2 fold change [10] | log2 fold change [11] | log2 fold change [12] | log2 fold change [13] | log2 fold change [14] | log2 fold change [15] | log2 fold change [16] | log2 fold change [17] | log2 fold change [18] | log2 fold change [19] | log2 fold change [20]
1 | LMNB1 (UniProt P20700) | -0.01 | 0.038 | 0.108 | -0.172 | -0.018 | -0.03 | 0.096 | -0.022 | -0.003 | 0.041 | -0.089 | -0.004 | 0.037 | -0.11 | 0.092 | -0.117 | -0.059 | -0.074 | 0.105 | -0.069
2 | LMBRD2 (UniProt Q68DH5) | 0.034 | -0.156 | -0.042 | -0.152 | 0.001 | -0.049 | -0.016 | -0.065 | 0.011 | -0.328 (active) | -0.142 | -0.006 | -0.048 | 0.041 | 0.019 | -0.028 | -0.03 | 0.043 | 0.189 | -0.007
3 | MAP1LC3B2 (UniProt A6NCE7) | 0.035 | -0.047 | 0.054 | -0.144 | 0.061 | -0.012 | 0.114 | 0.011 | 0.003 | 0.02 | -0.044 | -0.029 | -0.006 | -0.023 | -0.024 | 0.072 | 0.019 | -0.011 | 0.007 | 0.018
4 | IRAK4 (UniProt Q9NWZ3) | 0.034 | -0.025 | 0.003 | 0.046 | -0.01 | -0.107 | 0.061 | 0.104 | -0.047 | -0.05 | -0.047 | 0.236 (active) | -0.089 | -0.047 | -0.143 | -0.01 | 0.011 | 0.035 | -0.116 | -0.031
5 | LRBA (UniProt P50851) | 0.018 | -0.054 | 0.037 | -0.005 | 0.012 | -0.094 | -0.006 | 0.011 | 0.012 | -0.078 | -0.047 | 0.053 | -0.067 | -0.022 | -0.061 | 0.014 | 0.047 | 0.002 | -0.06 | 0.024
6 | MARCKS (UniProt P29966) | 0.022 | 0.198 | -0.042 | -0.191 | 0.006 | 0.234 | -0.068 | 0.025 | 0 | -0.031 | -0.102 | -0.133 | 0.053 | -0.003 | 0.022 | -0.007 | 0.033 | 0.034 | -0.002 | -0.017
7 | KIF21A isoform 4 (UniProt Q7Z4S6) | 0.092 | -0.039 | 0.027 | 0.207 | 0.055 | -0.001 | 0.021 | 0.044 | 0.047 | -0.153 | 0.051 | 0.079 | -0.104 | 0.083 | -0.193 | 0.037 | -0.066 | -0.073 | -0.039 | 0.11
8 | LIMA1 isoform 4 (UniProt Q9UHB6) | -0.076 | 0.001 | -0.04 | -0.057 | 0.003 | 0.019 | 0.027 | -0.036 | -0.023 | 0.185 | -0.115 | 0.019 | -0.136 | -0.112 | 0.179 | 0.052 | -0.154 | -0.071 | 0.088 | 0.019
9 | KNTC1 (UniProt P50748) | 0.038 | -0.178 | -0.002 | 0.045 | 0.061 | -0.162 | 0.014 | 0.012 | -0.01 | -0.086 | -0.013 | 0.043 | -0.064 | -0.026 | -0.047 | 0.042 | -0.073 | 0 | -0.108 | 0.004
10 | MAP3K20 (UniProt Q9NYL2) | -0.003 | -0.01 | -0.065 | 0.059 | -0.022 | -0.025 | 0.002 | 0.053 | -0.072 | -0.141 | -0.246 (active) | 0.039 | -0.216 | 0.057 | -0.712 (active) | -0.079 | -0.065 | -0.019 | -0.013 | -0.041
11 | KIFBP (UniProt Q96EK5) | -0.036 | -0.025 | 0.079 | 0.08 | 0.007 | -0.051 | 0.065 | 0.085 | -0.053 | -0.139 | 0.006 | 0.094 | -0.162 | -0.079 | -0.114 | -0.004 | -0.084 | -0.046 | -0.063 | -0.078
12 | KIF13A (UniProt Q9H1H9) | 0.018 | 0.058 | 0.112 | 0.072 | 0.034 | -0.384 (active) | 0.065 | -0.009 | -0.011 | -0.003 | -0.033 | -0.095 | 0.012 | -0.01 | -0.044 | 0.008 | 0.029 | -0.032 | -0.014 | 0.024
13 | KRAS isoform 2 (UniProt P01116) | 0.03 | 0.024 | -0.016 | 0.019 | -0.084 | -0.05 | -0.079 | -0.018 | -0.019 | -0.09 | 0.008 | -0.115 | -0.123 | 0.074 | -0.018 | -0.041 | 0.064 | -0.08 | 0.087 | 0.041
14 | LUC7L3 (UniProt O95232) | -0.001 | -0.045 | -0.022 | -0.219 (active) | -0.001 | 0.065 | 0.011 | 0.02 | 0 | 0.099 | 0.001 | -0.001 | 0.091 | -2.05 (active) | -0.037 | 0.052 | 0.007 | -0.019 | 0.036 | 0.02
15 | MARCKSL1 (UniProt P49006) | 0.032 | 0.09 | -0.006 | -0.094 | 0.025 | -0.006 | -0.033 | -0.074 | -0.047 | 0.071 | 0.04 | -0.087 | 0.003 | 0.014 | 0.062 | 0.009 | -0.008 | -0.004 | 0.034 | 0.005
16 | IRF2BPL (UniProt Q9H1B7) | -0.034 | 0.133 | 0.249 | -0.005 | 0.106 | -0.041 | 0.034 | 0.066 | -0.061 | -0.083 | -0.038 | 0.012 | -0.07 | -0.034 | -0.034 | -0.029 | 0.083 | -0.084 | -0.067 | -0.055
